Experimental data reported in PubChem BioAssay (Tox21).
“And” between values parts separate entries of the source, which are not always exact repeats. Identical values can stand only once. Inconclusive results are not listed. A call without a number means that no potency is given here. Some compounds were tested as several samples or in several runs, with calls that do not always agree. The source made the active and inactive calls. Unless noted, calls come from the whole dose curve; as a rule, active = well fitted curve in the direction sought with a large enough effect in the repeat runs; inconclusive = weak or mixed curves; inactive = no such curve, though single readings can be large; an effect the other way counts as inactive or inconclusive.

Experiments:
[1] = qHTS assay for small molecules that induce genotoxicity in human embryonic kidney cells expressing luciferase-tagged ATAD5 (AID 651632); note: nearly all actives have a fitted effect of over 15% in size
Procedure, shortened: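 Increased luciferase signal from ATAD5-tagged reporter cells indicates DNA-damage-driven ATAD5 induction. HEK293T cells are treated for 16 hr at 37C before detection with Amplite.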

[2] = qHTS assay for small molecule agonists of the p53 signaling pathway - cell viability (AID 651633; calls by dose curve; note: nearly all actives have a fitted effect of over 30% in size; note: potency is the fitted concentration of half-maximal effect)
Procedure, shortened: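 p53RE-bla cells, seeded at 4,000 per well and rested 5 h at 37 C/5% CO2, received compounds in DMSO for 16 h at 37 C. CellTiter-Glo was then added, and luminescence was read after 30 min at room temperature to gauge cytotoxicity.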

[3] = qHTS assay for small molecules that induce genotoxicity in human embryonic kidney cells expressing luciferase-tagged ATAD5 - cell viability (AID 651634; calls by dose curve; note: nearly all actives have a fitted effect of over 25% in size)
Procedure, shortened: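 Cytotoxicity counterscreen in HEK293T cells bearing an ATAD5-luciferase reporter: live-cell protease activity measured by CellTiter-Fluor fluorescence after 15.5 hr compound exposure.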

[4] = qHTS assay for small molecule disruptors of the mitochondrial membrane potential - cell viability (AID 720634; calls by dose curve;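 note: human HepG2 liver cancer cells; nearly all actives have a fitted effect of over 20% in size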)
Procedure, shortened: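 After overnight attachment at 37 C, HepG2 cells received compound or DMSO vehicle for 1 hr. Viability is then taken from ATP-driven luminescence following a 30 min room-temperature CellTiter-Glo step.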

[5] = qHTS assay to test for compound auto fluorescence at 590 nm (red) in HepG2 cells (AID 720674)
Procedure, shortened: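 Rose Bengal sodium served as the red fluorophore standard. HepG2 monolayers (overnight attachment, MEM with 10% FBS) were exposed to test compounds for 1 hr at 37 C and read at Ex 540/Em 590 nm.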

[6] = qHTS assay to test for compound auto fluorescence at 535 nm (green) in HepG2 cells (AID 720675)
[7] = qHTS assay to test for compound auto fluorescence at 460 nm (blue) in HEK293 cells (AID 720678)
Procedure, shortened: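 HEK293 cells (2,000 per well, medium with 10% dialyzed FBS) attached for 4-5 hr at 37C, then received compound and stood overnight at 37C, 5% CO2. Blue fluorescence was read at Ex/Em 405/460 nm and expressed relative to triamterene.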

[8] = qHTS assay to test for compound auto fluorescence at 590 nm (red) in HEK293 cells (AID 720679)
Procedure, shortened: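 HEK293 cells (2,000/well, medium with 10% dialyzed FBS) attached for 4-5 hr at 37C, received 23 nL compound and were incubated overnight at 37C, 5% CO2. Red fluorescence was then read at 540/590nm Ex/Em, referenced to Rose Bengal sodium.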

[9] = qHTS assay to test for compound auto fluorescence at 535 nm (green) in HEK293 cells (AID 720680)
[10] = qHTS assay to test for compound auto fluorescence at 460 nm (blue) in HEK293 cell free culture (AID 720681)
Procedure, shortened: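 Test compounds were pinned into cell-free culture medium (DMEM with 10% FBS) and fluorescence was read directly at Ex/Em 405/460 nm. Signals were expressed as fluorescence equivalents of triamterene, with DMSO vehicle as control.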

[11] = qHTS assay to test for compound auto fluorescence at 535 nm (green) in HEK293 cell free culture (AID 720682)
Procedure, shortened: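 Using fluorescein as calibrant, autofluorescence was quantified at 485/535 nm in cell-free DMEM containing 10% FBS after pintool addition of compound or vehicle.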

[12] = qHTS assay to test for compound auto fluorescence at 590 nm (red) in HEK293 cell free culture (AID 720683)
Procedure, shortened: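 Tox21 10K library compounds were pinned into cell-free DMEM with 10% FBS and fluorescence was read at excitation 540 nm. Activity is expressed as Rose Bengal sodium equivalency.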

[13] = qHTS assay to test for compound auto fluorescence at 590 nm (red) in HepG2 cell free culture (AID 720684)
Procedure, shortened: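 Measured in medium alone (MEM containing 10% FBS) following pintool addition of compound; emission at 590 nm with 540 nm excitation, referenced to Rose Bengal sodium.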

[14] = qHTS assay to test for compound auto fluorescence at 460 nm (blue) in HepG2 cell free culture (AID 720685)
Procedure, shortened: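 Compound (23 nL) or DMSO pinned into cell-free MEM with 10% FBS; blue fluorescence read at 405/460 nm excitation/emission, expressed as auto-fluorescence equivalency to triamterene.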

[15] = qHTS assay to test for compound auto fluorescence at 535 nm (green) in HepG2 cell free culture (AID 720686)
[16] = qHTS assay to test for compound auto fluorescence at 460 nm (blue) in HepG2 cells (AID 720687)
Procedure, shortened: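 Cells (2,000/well in MEM with 10% FBS) attached overnight at 37 C, then were exposed to compound or DMSO for 1 hr at 37 C, 5% CO2. Fluorescence read at Ex/Em 405/460 nm, expressed as triamterene-equivalent signal.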

[17] = molecular target: Glucocorticoid receptor (Homo sapiens) (UniProt P04150); assay: qHTS assay to identify small molecule agonists of the glucocorticoid receptor (GR) signaling pathway (AID 720691; active = well fitted activation curve with a large enough effect in the signal ratio in the repeat runs, not every such curve was filed as active; the % refers to the signal ratio); conditions: GR-bla HeLa, beta-lactamase reporter ratio, 18 h; activation: at 62.4 µM (top of the series) unless noted
Sequence of Glucocorticoid receptor (Homo sapiens) (P04150 whole entry, looked up): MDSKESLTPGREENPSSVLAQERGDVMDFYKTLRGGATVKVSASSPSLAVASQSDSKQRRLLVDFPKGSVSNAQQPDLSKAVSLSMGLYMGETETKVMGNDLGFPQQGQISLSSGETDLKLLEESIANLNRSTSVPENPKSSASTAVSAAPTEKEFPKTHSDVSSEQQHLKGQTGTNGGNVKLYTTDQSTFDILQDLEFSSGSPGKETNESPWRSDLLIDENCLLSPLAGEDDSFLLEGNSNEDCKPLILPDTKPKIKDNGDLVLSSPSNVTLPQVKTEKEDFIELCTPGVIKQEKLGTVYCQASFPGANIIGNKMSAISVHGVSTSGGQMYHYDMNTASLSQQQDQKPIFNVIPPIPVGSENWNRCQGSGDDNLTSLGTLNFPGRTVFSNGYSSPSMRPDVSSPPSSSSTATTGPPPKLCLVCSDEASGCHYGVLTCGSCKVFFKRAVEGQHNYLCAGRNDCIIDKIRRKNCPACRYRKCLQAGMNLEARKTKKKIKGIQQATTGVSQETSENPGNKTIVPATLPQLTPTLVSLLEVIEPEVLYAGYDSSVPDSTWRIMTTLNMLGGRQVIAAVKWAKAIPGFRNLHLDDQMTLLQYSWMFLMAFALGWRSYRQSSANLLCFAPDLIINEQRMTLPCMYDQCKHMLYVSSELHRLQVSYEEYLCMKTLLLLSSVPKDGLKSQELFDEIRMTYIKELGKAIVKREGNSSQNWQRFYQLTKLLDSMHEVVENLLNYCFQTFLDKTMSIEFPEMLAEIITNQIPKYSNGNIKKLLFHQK
Procedure, shortened: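 Agonist mode in a HeLa line carrying a GRE-controlled beta-lactamase reporter. Compounds act for 18 h at 37 C before a 2 h room-temperature FRET substrate step and fluorescence reading.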

[18] = molecular target: Glucocorticoid receptor (Homo sapiens) (UniProt P04150); assay: qHTS assay to identify small molecule antagonists of the glucocorticoid receptor (GR) signaling pathway (AID 720692; active = well fitted inhibition curve with a large enough effect in the signal ratio in the repeat runs, not every such curve was filed as active; the % refers to the signal ratio)
Procedure, shortened: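 Cells plated, rested 4 h at 37 C/5% CO2; compounds in DMSO pin-transferred; dexamethasone added to 5 nM final; 18 h at 37 C; B/G FRET substrate added, 2 h room temperature; fluorescence measured.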

[19] = qHTS assay for small molecule agonists of the p53 signaling pathway (AID 651631; calls by dose curve; note: nearly all actives have a fitted effect of over 15% in size; note: potency is the fitted concentration of half-maximal effect)
Procedure, shortened: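 Stably transfected HCT-116 cells (beta-lactamase behind p53 response elements) get compounds after a 5 h settling period; 16 h later at 37 °C, FRET substrate is loaded and fluorescence read after 2 h.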

[20] = qHTS assay for small molecule disruptors of the mitochondrial membrane potential (AID 720635); note: potency is the fitted concentration of half-maximal effect
Procedure, shortened: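 HepG2 cells (2,000/well) attached overnight at 37C, then took compound for 1 hr at 37C, 5% CO2. Mito-MPS dye was added for 30 min; fluorescence was read at 490/535 nm (monomers) and 540/590 nm (aggregates).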

Compound | Potency [1] | Potency [2] | Potency [3] | Potency [4] | Potency [5] | Potency [6] | outcome [7] | Potency [8] | outcome [9] | outcome [10] | outcome [11] | Potency [12] | Potency [13] | outcome [14] | Potency [15] | outcome [16] | Potency [17] | Potency [18] | Potency [19] | Potency [20]
COc1ccnc(CS(=O)c2nc3ccc(OC(F)F)cc3[nH]2)c1OC (stereo not given) | inactive | inactive | inactive | inactive | inactive | inactive | inactive | inactive | inactive | inactive | inactive | inactive | inactive | inactive | inactive | inactive | inactive |  |  | 
CCCCCCCCCCCCCCCCCCOS(=O)(=O)O | inactive | 61.1 µM (active) | inactive | inactive | inactive | inactive | inactive | inactive | inactive | inactive | inactive | inactive | inactive | inactive | inactive | inactive | inactive |  |  | 
C[Si](C)(CCCN)O[Si](C)(C)CCCN | inactive | inactive | inactive | inactive | inactive | inactive | inactive | inactive | inactive | inactive |  | inactive | inactive | inactive | inactive | inactive | inactive | inactive |  | 
O=C(Cl)c1cc(C(=O)Cl)cc(C(=O)Cl)c1 | inactive | inactive | inactive | inactive | inactive | inactive | inactive | inactive | inactive | inactive | inactive | inactive | inactive |  | inactive | inactive |  |  |  | 
CCOc1ccc(N)c([N+](=O)[O-])c1 |  | inactive |  | inactive | inactive |  | inactive | inactive | inactive | inactive | inactive | inactive | inactive | inactive | inactive | inactive |  |  | inactive | inactive
CC(=O)c1cccc([N+](=O)[O-])c1 |  | inactive |  | inactive | inactive | inactive | inactive | inactive | inactive | inactive | inactive | inactive | inactive | inactive | inactive | inactive | inactive | inactive | inactive | inactive
CN(Cc1ccc(C(C)(C)C)cc1)Cc1cccc2ccccc12 | inactive | 23.7 µM (active) | inactive | inactive | inactive | inactive | inactive | inactive | inactive | inactive | inactive | inactive | inactive | inactive | inactive | inactive | inactive | inactive |  | inactive
NCCCN1CCOCC1 | inactive | inactive | inactive | inactive | inactive | inactive | inactive | inactive | inactive | inactive | inactive | inactive | inactive | inactive | inactive | inactive | inactive | inactive |  | 
Cc1cc(N)c2cc(NC(=O)Nc3ccc4nc(C)cc(N)c4c3)ccc2n1 |  |  | inactive |  | inactive |  | inactive | inactive | inactive | inactive | inactive | inactive | inactive | inactive | inactive | inactive |  |  | inactive | 
Cn1c(=O)cc(Oc2ccc(F)cc2F)c2cnc(NCC(C)(C)O)nc21 |  | inactive | inactive |  | inactive | inactive | inactive | inactive | inactive | inactive | inactive | inactive | inactive | inactive | inactive | inactive | inactive | inactive | inactive | 
OCc1cc(C(O)CNCCCCCCOCCCCc2ccccc2)ccc1O (stereo not given) |  | inactive and 26.6 µM (active) | inactive |  | inactive |  | inactive | inactive | inactive | inactive | inactive | inactive | inactive | inactive |  | inactive |  | inactive | inactive | 
CCCCCCCCCCCCCCCCOS(=O)(=O)O | inactive | inactive | inactive | inactive | inactive | inactive | inactive | inactive | inactive | inactive | inactive | inactive | inactive | inactive | inactive | inactive |  |  |  | 
C=C(C)C(=O)OCC | inactive | inactive | inactive | inactive | inactive | inactive | inactive | inactive | inactive | inactive | inactive | inactive | inactive | inactive | inactive | inactive | inactive | inactive |  | inactive
COc1ccc(C(=O)c2ccc(OC)cc2O)c(O)c1 |  | inactive | inactive |  |  | inactive | inactive | inactive | inactive | inactive | inactive | inactive | inactive | inactive |  | inactive | inactive |  | 19.5 µM (active) | 6.16 µM (active)
